Hits are enriched below; roughly 2.2% of the tested compounds scored in any of these assays.
FUS yeast rescue – FUS proteinopathy suppression in yeast; S. cerevisiae FUS-expressing, growth rescue, OD600, 24 h; Potency, µM (series often up to 76.6 µM), hits mostly activators; actives 0.24% (n = 390,000); AID 1347120; further: nearly all actives have a fitted effect of over 55% in size
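Compound concentration series was pinned onto galactose-induced FUS-expressing yeast seeded at OD 0.005. Plates sat 24hr at 30C; absorbance at 600 nm gave growth. DMSO served as background control.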
ERG-DNA inh – ERG Ets/DNA interaction inhibition; Potency, µM (highest dose often 76.9 µM), hits mostly inhibitors; fluorescence polarization, His-ERG Ets domain / labelled DNA; actives 0.028% (n = 370,000); active means well fitted inhibition curve with a large enough effect in the polarisation, with a control signal flat; inconclusive means small, poorly fitted or top-dose-only effect, or effect the other way, or a change in a side signal; inactive means no such curve, though single readings can be large or run the other way; the % refers to the polarisation;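 further: polarization taken with two DNA probes labelled with fluorescein and Texas red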
Target sequence (P11308 whole entry, looked up, the tested form may be a part): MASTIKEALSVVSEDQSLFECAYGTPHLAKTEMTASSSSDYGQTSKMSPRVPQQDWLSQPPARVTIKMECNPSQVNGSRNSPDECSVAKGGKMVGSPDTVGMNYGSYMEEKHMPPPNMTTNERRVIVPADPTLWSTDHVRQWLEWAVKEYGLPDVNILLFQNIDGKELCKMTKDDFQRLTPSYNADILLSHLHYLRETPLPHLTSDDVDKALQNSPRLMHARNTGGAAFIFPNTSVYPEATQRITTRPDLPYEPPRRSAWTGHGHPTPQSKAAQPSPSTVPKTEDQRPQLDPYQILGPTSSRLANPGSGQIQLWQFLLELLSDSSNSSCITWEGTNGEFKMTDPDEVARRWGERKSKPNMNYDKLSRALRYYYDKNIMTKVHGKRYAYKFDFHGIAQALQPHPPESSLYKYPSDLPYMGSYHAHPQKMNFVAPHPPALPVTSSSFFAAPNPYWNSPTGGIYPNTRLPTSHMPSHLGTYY
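His-tagged ERG Ets domain (1 uM in the protein solution; 300mM KCl, 50mM Tris-HCl, 1mM EDTA, 1mM DTT, pH 7.5) received compound, then a probe mix of 5 nM fluorescein-DNA and 100nM Texas-615-DNA. Fluorescence polarization was read for both dyes.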
aSyn rescue – rescues yeast growth from alpha-synuclein toxicity; Yeast expressing alpha-synuclein, growth rescue, BacTiter-Glo, 24 h; Potency, µM (highest dose often 46.1 µM), actives largely listed as activators; actives 0.14% (n = 370,000); AID 652106; further: nearly all actives have a fitted effect of over 65% in size
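Galactose-induced alpha-syn yeast (OD600=0.02, raffinose-pregrown) + pinned cpd, 24 hr, 30 deg C; growth by BacTiter-Glo luminescence. Growth restoration scores as activation.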
TDP-43 yeast inh – inhibitors of TDP-43 toxicity in yeast; TDP-43 expressing yeast growth rescue, BacTiter-Glo, 24 h; Potency, µM (highest dose often 46.1 µM), usual class: activators; actives 1.8% (n = 410,000); AID 652104; further: nearly all actives have a fitted effect of over 50% in size
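Yeast cells expressing TDP-43 under galactose induction are exposed to compounds for 24 hr at 30 deg C. BacTiter-Glo luminescence measures growth, so protective compounds score as activators.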
Mito fusion act – blocks mitochondrial division or promotes mitochondrial fusion; S. cerevisiae fusion-defective mutant growth rescue, CellTiterGlo 48 h; Potency, µM (top dose mostly 46.1 µM), usual class: activators; actives 0.23% (n = 320,000); further: nearly all actives have a fitted effect of over 45% in size
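Luminescent cell viability in 1536-well qHTS format served as the measure of rescued growth in ts fusion-mutant S. cerevisiae cultured on non-fermentable YPEG for 48 hours at 37C.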
Abeta rescue – compounds reversing amyloid beta toxicity in yeast; yeast expressing A-beta42, growth rescue, OD600, 48 h; response scale: 0% DMSO, 100% iron-clioquinol control; Potency, µM (series often up to 46.1 µM), hits mostly activators; actives 0.063% (n = 410,000); further: nearly all actives have a fitted effect of over 55% in size
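Yeast growth medium received pinned compounds, then yeast cells expressing toxic A-beta were added; plates incubated at 30 C for 48 hr. Growth read as absorbance at 600 nm, normalized to DMSO and equimolar FeCl3 plus clioquinol controls.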
Hits are given with their value; [ ] = dose if it differs, or a comment. Unless noted, the call rests on the fitted dose curve; in most records, active means well fitted curve in the direction sought with a large enough effect; inconclusive means small, poorly fitted or top-dose-only effect, or another doubt; inactive means no such curve, though single readings can be large; an effect the other way counts as inactive or inconclusive.

What do the screens show for `CC(=O)c1ccc(NC(=O)c2nc(-c3ccccc3)n(-c3ccccc3)n2)cc1`?
FUS yeast rescue: inactive; ERG-DNA inh: inactive; TDP-43 yeast inh: 18µM; Abeta rescue: inactive

Results for CCCCNc1c(-c2ccc(SC(C)CC)c(OC)c2)nc2ccc(C)cn12 (centres undefined) ?
FUS yeast rescue: inconclusive; ERG-DNA inh: inactive; aSyn rescue: inactive; TDP-43 yeast inh: inactive; Mito fusion act: inactive; Abeta rescue: inactive

How did CCn1c(=O)cc(SCC(=O)NCc2cccc(Cl)c2)c2ccccc21 do in these assays?
FUS yeast rescue: inactive; ERG-DNA inh: inactive; TDP-43 yeast inh: inactive; Abeta rescue: inactive

How did CN1CCc2c(sc3c2C(=O)NC(c2ccc(C(C)(C)C)cc2)N3)C1 (centres undefined) do in these assays?
FUS yeast rescue: inactive; ERG-DNA inh: inconclusive; TDP-43 yeast inh: inactive; Abeta rescue: inactive

Results for COc1ccccc1C(=O)N1CCN(C(=O)c2oc3c(C)c(C)ccc3c2C)CC1 ?
FUS yeast rescue: inactive; aSyn rescue: inactive; TDP-43 yeast inh: 32µM; Abeta rescue: inactive

Results for O=C(CCSc1ccc(Br)cc1)c1ccc(O)cc1 ?
FUS yeast rescue: inactive; ERG-DNA inh: inactive; aSyn rescue: inactive; TDP-43 yeast inh: 11µM; Mito fusion act: inactive; Abeta rescue: inactive

How did C/C=C/C=C/C(=O)OC(C)C(=O)Nc1cc([N+](=O)[O-])ccc1OC (centres undefined) do in these assays?
FUS yeast rescue: inactive; ERG-DNA inh: inactive; aSyn rescue: inactive; TDP-43 yeast inh: 12.6µM; Mito fusion act: inactive; Abeta rescue: inactive

Results for O=C(N/N=C1/C(=O)c2cccc3cccc1c23)c1ccc(Cl)cc1 ?
FUS yeast rescue: inactive; ERG-DNA inh: inactive; aSyn rescue: inconclusive; TDP-43 yeast inh: 17.8µM; Mito fusion act: inactive; Abeta rescue: inconclusive

What do the screens show for `CCCOc1ccc(C2(C(=O)O)CCCC2)cc1`?
FUS yeast rescue: inactive; ERG-DNA inh: inactive; aSyn rescue: inactive; TDP-43 yeast inh: 12.6µM; Mito fusion act: inactive; Abeta rescue: inactive

Results for N#Cc1nc(-c2ccc(OCc3ccccc3Cl)cc2)oc1N1CCCCCC1 ?
aSyn rescue: inactive

What do the screens show for `COc1nc(-c2ccccc2)nnc1-c1ccccc1`?
FUS yeast rescue: inactive; ERG-DNA inh: inactive; aSyn rescue: inactive; TDP-43 yeast inh: inconclusive; Mito fusion act: inactive; Abeta rescue: inactive

Results for COc1cc(Nc2nc(SCc3cccc(Cl)c3)nc3ccccc23)cc(OC)c1 ?
FUS yeast rescue: inactive; ERG-DNA inh: inactive; TDP-43 yeast inh: 17.8µM; Abeta rescue: inactive

How did COc1ccc(Cn2c(C(=O)O)c(CNCC(C)c3ccccc3)c3ccc(OC)cc32)cc1 (centres undefined) do in these assays?
FUS yeast rescue: inactive; ERG-DNA inh: inactive; TDP-43 yeast inh: inactive; Abeta rescue: inactive

How did CC(C)N1CCCCC(NC(=O)c2cccc(C(F)(F)F)c2)C1=O (centres undefined) do in these assays?
FUS yeast rescue: inactive

How did CNC(=O)C1CCC(Cn2c(=O)c3sccc3n(CC(=O)NCc3ccccc3)c2=O)CC1 (centres undefined) do in these assays?
FUS yeast rescue: inactive; ERG-DNA inh: inactive; TDP-43 yeast inh: inactive; Abeta rescue: inactive

What do the screens show for `CCCC(=O)N1CCN(c2nc3c(OC)ccc(Cl)c3s2)CC1`?
FUS yeast rescue: inactive; ERG-DNA inh: inactive; aSyn rescue: inactive; TDP-43 yeast inh: 20µM; Mito fusion act: inactive; Abeta rescue: inactive

How did CCCC(=O)N1CCC[C@]2(CC[C@H](CCC(=O)OCC)O2)C1 do in these assays?
FUS yeast rescue: inactive

What do the screens show for `Nc1cc(-c2ccc(Br)cc2)nn1Cc1ccccc1`?
FUS yeast rescue: inactive; ERG-DNA inh: inactive; aSyn rescue: inactive; TDP-43 yeast inh: 20µM; Mito fusion act: inactive; Abeta rescue: inconclusive

Results for Cc1ccc(S(=O)(=O)Nc2ccc3c(c2)C(=O)N([C@H](C)CO)C[C@H](C)[C@H](CN(C)C(=O)Nc2cccc4ccccc24)OCCCC[C@@H](C)O3)cc1 ?
FUS yeast rescue: 13µM; aSyn rescue: inactive; TDP-43 yeast inh: inconclusive; Abeta rescue: inactive

Results for Cc1cccc(Nc2cc(C)nc3nc(Cc4ccc(Cl)cc4)nn23)c1 ?
FUS yeast rescue: inactive; ERG-DNA inh: inactive; TDP-43 yeast inh: inconclusive; Abeta rescue: inactive

How did CCOC(=O)c1c(NC(=O)c2cc(=O)c3ccc(C)cc3o2)sc(C)c1C do in these assays?
FUS yeast rescue: inactive; ERG-DNA inh: inactive; TDP-43 yeast inh: inactive; Abeta rescue: inactive

How did Cc1ccc(Nc2cc(C)c(O)c(C)c2)cc1 do in these assays?
FUS yeast rescue: inactive; ERG-DNA inh: inactive; aSyn rescue: inactive; TDP-43 yeast inh: 12.6µM; Mito fusion act: inactive; Abeta rescue: inactive

Results for Cc1onc(-c2ccc3c(c2)OCO3)c1-c1ccc2[nH]ccc2c1 ?
FUS yeast rescue: inactive; ERG-DNA inh: inactive; aSyn rescue: inactive; TDP-43 yeast inh: 22.4µM; Mito fusion act: inactive; Abeta rescue: inactive

How did NC(Cc1ccc(Cl)cc1)c1csc(NC(=O)NCC2CCCCC2)n1 (centres undefined) do in these assays?
FUS yeast rescue: 25µM; aSyn rescue: inactive; TDP-43 yeast inh: inconclusive; Abeta rescue: inactive

What do the screens show for `COc1cccc(NC(=O)CSC2=Nc3ccccc3C3=NC(CC(=O)NCCc4ccccc4)C(=O)N23)c1` (centres undefined)?
FUS yeast rescue: inconclusive; ERG-DNA inh: inactive; TDP-43 yeast inh: inconclusive; Abeta rescue: inactive

What do the screens show for `CN=C1NN=C(c2cc(C)n(-c3c(C)n(C)n(-c4ccccc4)c3=O)c2C)CS1`?
FUS yeast rescue: inconclusive; ERG-DNA inh: inactive; aSyn rescue: inactive; TDP-43 yeast inh: inactive[0.397 µM]; Mito fusion act: 32µM; Abeta rescue: inactive

What do the screens show for `COCCCNC(=O)c1ccc(Cn2c(=O)c3ccccc3n(Cc3ccc(Br)cc3)c2=O)cc1`?
FUS yeast rescue: inactive

How did Cc1cc(NC(=O)C2CCCN(S(=O)(=O)c3cccc4nsnc34)C2)ccc1Br (centres undefined) do in these assays?
FUS yeast rescue: inactive; ERG-DNA inh: inactive; TDP-43 yeast inh: inconclusive; Abeta rescue: inactive

What do the screens show for `Cc1ccc2ccc(C(Nc3ccccc3)c3ccccc3)c(O)c2n1` (centres undefined)?
FUS yeast rescue: inactive; aSyn rescue: inconclusive; TDP-43 yeast inh: inconclusive; Abeta rescue: inconclusive

Results for Cc1ccccc1OCC(O)CN1C(=O)c2ccccc2C1=O (centres undefined) ?
FUS yeast rescue: inactive; ERG-DNA inh: inactive; aSyn rescue: inactive; TDP-43 yeast inh: inactive; Mito fusion act: inactive; Abeta rescue: inactive

Screening data: PubChem BioAssay, National Center for Advancing Translational Sciences (NCATS)
